Data taken from publication PMC5540273 (PLoS ONE, 2017).

tested on: T1, GRK3; conditions: concentration: 1 μM, replicates: in singlicate; n = 1
T1 construct: gene ADRBK2
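Note: KINOMEscan kinase panel screen.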

Row | SMILES | %Inh [%]
1 | C[C@@H]1CC[C@H](C(=O)NC2CCCCC2)CN1c1cc(-c2ccc3c(N)n[nH]c3c2)nc(N)n1 [GSK2291363] | 32
2 | Cc1nc(N(C)[C@H]2CN(C(=O)CC#N)CC[C@H]2C)c2cc[nH]c2n1 | 0
3 | Nc1nccc2scc(-c3ccc4c(c3)CCN4C(=O)Cc3ccccc3)c12 [GSK2576924] | 100
4 | COc1cc(OC)cc(-c2cc3cnc(N)nc3nc2NC(=O)NC(C)(C)C)c1 | 0
5 | O=C(Nc1n[nH]c2cc(-c3ccccc3F)ccc12)C1CC1 [SB-733371] | 0
6 | CCCNC(=O)Nc1ccc(Oc2ncnc3ccn(C)c23)cc1 | 0
7 | COc1cc2ncn(-c3cc(OCc4ccncc4Br)c(C(N)=O)s3)c2cc1OC [GW854278] | 0
8 | Cc1nn2c(=O)cc(N3CCOCC3)nc2n1Cc1cccc(Cl)c1Cl [GSK2342769] | 83
9 | Cc1c(Cn2c(C)nn3c(=O)cc(N4CCO[C@H](C)C4)nc23)cccc1C(F)(F)F [GSK2373690] | 18
10 | COc1cc2nccc(Nc3ccc(OCc4ccc(NC(C)=O)cc4)cc3)c2cc1OC.Cl [GW440135] | 17
11 | Cc1cccc(-c2nc(Nc3ccc4c(cnn4C)c3)c3ccccc3n2)n1 [GW876731] | 5
12 | CCCC(=O)Nc1n[nH]c2ncc(-c3cccc4ccccc34)cc12 [SB-642057] | 0
13 | FC(F)(F)c1ccc(-c2ncn(CCCN3CCOCC3)c2-c2ccncc2)cc1 [SB-217780] | 0
14 | OCCCNc1nccc(-c2c(-c3cccc(C(F)(F)F)c3)nn3cc(C(F)(F)F)ccc23)n1 [GW630813] | 37
15 | COc1cc(Nc2nccc(N3CCC(NC(=O)C4COc5ccccc5O4)C3)n2)cc(OC)c1OC (centres unmarked) [GSK1379761] | 38
16 | CCc1ccc(-c2ccc3c(c2)-c2nn(C)cc2S(=O)(=O)N3C)cc1 | 0
17 | COc1cc(Nc2nccc(N3CCC(NC(=O)C(C)c4ccc(Cl)cc4)C3)n2)cc(OC)c1OC (centres unmarked) [GSK1379757] | 17
18 | CCS(=O)c1ccc(-c2coc3ccc(-c4nnc(C)o4)cc23)cc1 (centres unmarked) | 5
19 | O=C1NC(=O)C(c2ccccc2)=C1Nc1cccc(O)c1 [SB-390534] | 0

Row | SMILES | %Inh [%]
20 | COc1cccc(-n2cnc3c(N)ncnc32)c1 [SKF-97416] | 11
21 | COc1cc2ncn(-c3cc(OCc4ccncc4)c(C(N)=O)s3)c2cc1OC [GSK336313] | 0
22 | COC(=O)c1c(-c2ccccc2)c2cc(Br)ccc2c(=O)n1Cc1ccc(S(C)(=O)=O)cc1 | 0
23 | Nc1ncnc2c1ncn2-c1cccc(F)c1 [SKF-97560] | 40
24 | Nc1n[nH]c2nnc(-c3ccccc3)c(-c3ccccc3)c12 [GW554060] | 44
25 | Cc1ccc(-c2ccc3c(ccc4sc5c(c43)NC[C@@H](C)N=C5N(C)C)n2)cn1 | 1
26 | COc1cc2ncn(-c3cc(OCc4ccc(S(C)(=O)=O)cc4)c(C(N)=O)s3)c2cc1OC [GW869979] | 0
27 | Cl.NS(=O)(=O)c1cccc(Nc2cc(-c3ccc(F)cc3)n[nH]2)c1 [GW824645] | 21
28 | COc1cccc(C2=C(N(C)c3ccccc3)C(=O)NC2=O)c1 [SB-334865] | 5
29 | CCn1c(-c2ccoc2)nc2cnccc21 [SB-733887] | 0
30 | COc1cc2nccc(Nc3cccc(Oc4ccccc4)c3)c2cc1OC.Cl [GW284543] | 16
31 | CCC(=O)c1c(-c2ccccc2)c2cc(Cl)ccc2c(=O)n1Cc1cc(S(C)(=O)=O)n(CC(N)=O)n1 | 0
32 | CCn1c(-c2nonc2N)nc2ccccc21 [SB-693162/GW549034] | 14
33 | CN(C)c1cc(-c2ccc3c(N)n[nH]c3c2)nc(N)n1 [GSK2219329] | 0
34 | Cc1ccccc1COc1cc(-n2cnc3cc(Cl)ccc32)sc1C(N)=O [GW813349] | 0
35 | Cl.c1ccc(Cn2cnc3cc(Nc4ncnc5ccccc45)ccc32)cc1 [GW272142] | 50
36 | Nc1ncnc2c1ncn2-c1cccc2ccccc12 [SKF-97184] | 0
37 | COc1ccc(CNC(=O)NC2CCN(c3ccnc(Nc4ccc(F)cc4)n3)C2)cc1 (centres unmarked) [GSK1379706] | 51

tested on: GRK4; conditions: concentration: 1 μM, replicates: in singlicate; n = 1

Row | SMILES | %Inh [%]
38 | C[C@@H]1CC[C@H](C(=O)NC2CCCCC2)CN1c1cc(-c2ccc3c(N)n[nH]c3c2)nc(N)n1 [GSK2291363] | 45
39 | Cc1nc(N(C)[C@H]2CN(C(=O)CC#N)CC[C@H]2C)c2cc[nH]c2n1 | 0
40 | Nc1nccc2scc(-c3ccc4c(c3)CCN4C(=O)Cc3ccccc3)c12 [GSK2576924] | 0
41 | COc1cc(OC)cc(-c2cc3cnc(N)nc3nc2NC(=O)NC(C)(C)C)c1 | 13
42 | O=C(Nc1n[nH]c2cc(-c3ccccc3F)ccc12)C1CC1 [SB-733371] | 26
43 | CCCNC(=O)Nc1ccc(Oc2ncnc3ccn(C)c23)cc1 | 6
44 | COc1cc2ncn(-c3cc(OCc4ccncc4Br)c(C(N)=O)s3)c2cc1OC [GW854278] | 35
45 | Cc1nn2c(=O)cc(N3CCOCC3)nc2n1Cc1cccc(Cl)c1Cl [GSK2342769] | 2
46 | Cc1c(Cn2c(C)nn3c(=O)cc(N4CCO[C@H](C)C4)nc23)cccc1C(F)(F)F [GSK2373690] | 3
47 | COc1cc2nccc(Nc3ccc(OCc4ccc(NC(C)=O)cc4)cc3)c2cc1OC.Cl [GW440135] | 23
48 | Cc1cccc(-c2nc(Nc3ccc4c(cnn4C)c3)c3ccccc3n2)n1 [GW876731] | 0
49 | CCCC(=O)Nc1n[nH]c2ncc(-c3cccc4ccccc34)cc12 [SB-642057] | 0
50 | FC(F)(F)c1ccc(-c2ncn(CCCN3CCOCC3)c2-c2ccncc2)cc1 [SB-217780] | 26
51 | OCCCNc1nccc(-c2c(-c3cccc(C(F)(F)F)c3)nn3cc(C(F)(F)F)ccc23)n1 [GW630813] | 0
52 | COc1cc(Nc2nccc(N3CCC(NC(=O)C4COc5ccccc5O4)C3)n2)cc(OC)c1OC (centres unmarked) [GSK1379761] | 0
53 | CCc1ccc(-c2ccc3c(c2)-c2nn(C)cc2S(=O)(=O)N3C)cc1 | 0
54 | COc1cc(Nc2nccc(N3CCC(NC(=O)C(C)c4ccc(Cl)cc4)C3)n2)cc(OC)c1OC (centres unmarked) [GSK1379757] | 37
55 | CCS(=O)c1ccc(-c2coc3ccc(-c4nnc(C)o4)cc23)cc1 (centres unmarked) | 21
56 | O=C1NC(=O)C(c2ccccc2)=C1Nc1cccc(O)c1 [SB-390534] | 3

Row | SMILES | %Inh [%]
57 | COc1cccc(-n2cnc3c(N)ncnc32)c1 [SKF-97416] | 10
58 | COc1cc2ncn(-c3cc(OCc4ccncc4)c(C(N)=O)s3)c2cc1OC [GSK336313] | 0
59 | COC(=O)c1c(-c2ccccc2)c2cc(Br)ccc2c(=O)n1Cc1ccc(S(C)(=O)=O)cc1 | 0
60 | Nc1ncnc2c1ncn2-c1cccc(F)c1 [SKF-97560] | 0
61 | Nc1n[nH]c2nnc(-c3ccccc3)c(-c3ccccc3)c12 [GW554060] | 6
62 | Cc1ccc(-c2ccc3c(ccc4sc5c(c43)NC[C@@H](C)N=C5N(C)C)n2)cn1 | 0
63 | COc1cc2ncn(-c3cc(OCc4ccc(S(C)(=O)=O)cc4)c(C(N)=O)s3)c2cc1OC [GW869979] | 1
64 | Cl.NS(=O)(=O)c1cccc(Nc2cc(-c3ccc(F)cc3)n[nH]2)c1 [GW824645] | 0
65 | COc1cccc(C2=C(N(C)c3ccccc3)C(=O)NC2=O)c1 [SB-334865] | 0
66 | CCn1c(-c2ccoc2)nc2cnccc21 [SB-733887] | 0
67 | COc1cc2nccc(Nc3cccc(Oc4ccccc4)c3)c2cc1OC.Cl [GW284543] | 7
68 | CCC(=O)c1c(-c2ccccc2)c2cc(Cl)ccc2c(=O)n1Cc1cc(S(C)(=O)=O)n(CC(N)=O)n1 | 0
69 | CCn1c(-c2nonc2N)nc2ccccc21 [SB-693162/GW549034] | 30
70 | CN(C)c1cc(-c2ccc3c(N)n[nH]c3c2)nc(N)n1 [GSK2219329] | 0
71 | Cc1ccccc1COc1cc(-n2cnc3cc(Cl)ccc32)sc1C(N)=O [GW813349] | 2
72 | Cl.c1ccc(Cn2cnc3cc(Nc4ncnc5ccccc45)ccc32)cc1 [GW272142] | 0
73 | Nc1ncnc2c1ncn2-c1cccc2ccccc12 [SKF-97184] | 14
74 | COc1ccc(CNC(=O)NC2CCN(c3ccnc(Nc4ccc(F)cc4)n3)C2)cc1 (centres unmarked) [GSK1379706] | 19
